# Over roughly 2,900 compounds, “NF-kB SEAP reporter activity, fold change vs agonist alone” has its median near 0.99; the highest 2% begin near 2.6. The list comes from a sample in which the highest values are over-represented; it also holds similar structures and randomly drawn compounds.
# How the values were obtained:
# RAW-Dual [1] = assay: NF-kB SEAP reporter activity, fold change vs agonist alone; cytotoxicity flag (confluency mask): not cytotoxic; higher = enhanced NF-kB activity
# Summary of the method: (§1)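 Reporter activity is given as fold change relative to agonist-alone wells. To measure it, 50 nL of library stock was pin-tooled onto RAW-Dual macrophages (50,000 cells/well, DMEM, 384-well plates), a PRR agonist followed 1 h later, and cells stayed at 37 °C, 5% CO2. Twenty hours on, supernatant was assayed for IRF (QuantiLuc luminescence) and NF-κB (QuantiBlue, 620 nm absorbance), and wells under 70% of agonist-control IncuCyte confluency in both mask sets were marked cytotoxic.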
# RAW-Dual [2] = assay: NF-kB SEAP reporter activity, fold change vs agonist alone; higher = enhanced NF-kB activity; settings: library stock concentration (final ~1000-fold dilution): 10 mM, cytotoxicity flag (confluency mask): not cytotoxic
# Summary of the method: as §1
# [3] = agonist: ODN 1826 (TLR9) 0.5 ug/mL
# [4] = agonist: Pam2CSK4 (TLR2/6) 0.1 ug/mL
# [5] = agonist: Pam3CSK4 (TLR2/1) 0.1 ug/mL
smiles,measurement,setting,value
COc1cc2c3cc1Oc1c(OC)c(OC)cc4c1C(Cc1ccc(O)c(c1)Oc1ccc(cc1)CC3N(C)CC2)N(C)CC4.Cl.Cl (stereo not drawn) (library stock concentration (final ~1000-fold dilution): 10 mM),NF-kB SEAP reporter activity,RAW-Dual [1]; agonist: LPS (TLR4) 0.1 ug/mL,1.44
same,NF-kB SEAP reporter activity,RAW-Dual [1]; [3],0.2
same,NF-kB SEAP reporter activity,RAW-Dual [1]; [4],1.08
same,NF-kB SEAP reporter activity,RAW-Dual [1]; [5],1.19
COc1cc2c3cc1Oc1c(OC)c(OC)cc4c1C(Cc1ccc(O)c(c1)Oc1ccc(cc1)CC3N(C)CC2)N(C)CC4.Cl.Cl (stereo not drawn),NF-kB SEAP reporter activity,RAW-Dual [2]; agonist: Imiquimod (TLR7) […],0.379
same,NF-kB SEAP reporter activity,RAW-Dual [2]; agonist: MPLA (TLR4) […],1.37
CC1(C)SC2C(NC(=O)C(N)c3ccccc3)C(=O)N2C1C(=O)OCOC(=O)C1N2C(=O)CC2S(=O)(=O)C1(C)C (stereo not drawn) (library stock concentration (final ~1000-fold dilution): 10 mM),NF-kB SEAP reporter activity,RAW-Dual [1]; agonist: LPS (TLR4) 0.1 ug/mL,1.06
same,NF-kB SEAP reporter activity,RAW-Dual [1]; [3],0.886
same,NF-kB SEAP reporter activity,RAW-Dual [1]; [4],1.16
same,NF-kB SEAP reporter activity,RAW-Dual [1]; [5],0.993
CC1(C)SC2C(NC(=O)C(N)c3ccccc3)C(=O)N2C1C(=O)OCOC(=O)C1N2C(=O)CC2S(=O)(=O)C1(C)C (stereo not drawn),NF-kB SEAP reporter activity,RAW-Dual [2]; agonist: MPLA (TLR4) […],1.07
Cc1nc(-c2cn3c(n2)-c2ccc(-c4cnn(C(C)(C)C(N)=O)c4)cc2OCC3)n(C(C)C)n1,NF-kB SEAP reporter activity,RAW-Dual [2]; agonist: Imiquimod (TLR7) […],0.619
same,NF-kB SEAP reporter activity,RAW-Dual [2]; agonist: MPLA (TLR4) […],1.84
CC(Oc1ccc2c(c1)OCCn1cc(-c3ncnn3C(C)C)nc1-2)C(N)=O (stereo not drawn),NF-kB SEAP reporter activity,RAW-Dual [2]; agonist: Imiquimod (TLR7) […],0.585
same,NF-kB SEAP reporter activity,RAW-Dual [2]; agonist: MPLA (TLR4) […],1.4
CC(Oc1ccc2c(c1)OCCn1cc(-c3ncnn3C(C)C)nc1-2)C(N)=O (stereo not drawn) (library stock concentration (final ~1000-fold dilution): 10 mM),NF-kB SEAP reporter activity,RAW-Dual [1]; agonist: LPS (TLR4) 0.1 ug/mL,2.07
same,NF-kB SEAP reporter activity,RAW-Dual [1]; [3],1.1
same,NF-kB SEAP reporter activity,RAW-Dual [1]; [4],0.894
same,NF-kB SEAP reporter activity,RAW-Dual [1]; [5],1.41
Cc1nc(-c2cn3c(n2)-c2ccc(-c4cnn(C(C)(C)C(N)=O)c4)cc2OCC3)n(C(C)C)n1 (library stock concentration (final ~1000-fold dilution): 10 mM),NF-kB SEAP reporter activity,RAW-Dual [1]; agonist: LPS (TLR4) 0.1 ug/mL,2.74
same,NF-kB SEAP reporter activity,RAW-Dual [1]; [3],1.31
same,NF-kB SEAP reporter activity,RAW-Dual [1]; [4],0.996
same,NF-kB SEAP reporter activity,RAW-Dual [1]; [5],1.15
OCC1OC(c2ccc(F)c(Cc3cc4ccccc4s3)c2)C(O)C(O)C1O (stereo not drawn) (library stock concentration (final ~1000-fold dilution): 10 mM),NF-kB SEAP reporter activity,RAW-Dual [1]; agonist: LPS (TLR4) 0.1 ug/mL,1.07
same,NF-kB SEAP reporter activity,RAW-Dual [1]; [3],0.948
same,NF-kB SEAP reporter activity,RAW-Dual [1]; [4],1.15
same,NF-kB SEAP reporter activity,RAW-Dual [1]; [5],1.17
OCC1OC(c2ccc(F)c(Cc3cc4ccccc4s3)c2)C(O)C(O)C1O (stereo not drawn),NF-kB SEAP reporter activity,RAW-Dual [2]; agonist: Imiquimod (TLR7) […],1.06
same,NF-kB SEAP reporter activity,RAW-Dual [2]; agonist: MPLA (TLR4) […],1.04
Nc1ccn(C2CSC(CO)O2)c(=O)n1 (stereo not drawn) (library stock concentration (final ~1000-fold dilution): 10 mM),NF-kB SEAP reporter activity,RAW-Dual [1]; agonist: LPS (TLR4) 0.1 ug/mL,0.862
same,NF-kB SEAP reporter activity,RAW-Dual [1]; [3],1.03
same,NF-kB SEAP reporter activity,RAW-Dual [1]; [4],0.999
same,NF-kB SEAP reporter activity,RAW-Dual [1]; [5],1.11
Nc1ccn(C2CSC(CO)O2)c(=O)n1 (stereo not drawn),NF-kB SEAP reporter activity,RAW-Dual [2]; agonist: Imiquimod (TLR7) […],0.893
same,NF-kB SEAP reporter activity,RAW-Dual [2]; agonist: MPLA (TLR4) […],1.04
COC1CCC(N2C(=O)CNc3ncc(-c4ccc(C(C)(C)O)nc4)nc32)CC1 (stereo not drawn),NF-kB SEAP reporter activity,RAW-Dual [2]; agonist: Imiquimod (TLR7) […],0.711
same,NF-kB SEAP reporter activity,RAW-Dual [2]; agonist: MPLA (TLR4) […],0.53
COC1CCC(N2C(=O)CNc3ncc(-c4ccc(C(C)(C)O)nc4)nc32)CC1 (stereo not drawn) (library stock concentration (final ~1000-fold dilution): 10 mM),NF-kB SEAP reporter activity,RAW-Dual [1]; agonist: LPS (TLR4) 0.1 ug/mL,0.463
same,NF-kB SEAP reporter activity,RAW-Dual [1]; [3],0.349
same,NF-kB SEAP reporter activity,RAW-Dual [1]; [4],0.719
same,NF-kB SEAP reporter activity,RAW-Dual [1]; [5],0.458
CC(NC(=O)C(=O)Nc1ccccc1C(C)(C)C)C(=O)NC(CC(=O)O)C(=O)COc1c(F)c(F)cc(F)c1F (stereo not drawn),NF-kB SEAP reporter activity,RAW-Dual [2]; agonist: Imiquimod (TLR7) […],1.15
same,NF-kB SEAP reporter activity,RAW-Dual [2]; agonist: MPLA (TLR4) […],0.848
CC(NC(=O)C(=O)Nc1ccccc1C(C)(C)C)C(=O)NC(CC(=O)O)C(=O)COc1c(F)c(F)cc(F)c1F (stereo not drawn) (library stock concentration (final ~1000-fold dilution): 10 mM),NF-kB SEAP reporter activity,RAW-Dual [1]; agonist: LPS (TLR4) 0.1 ug/mL,0.607
same,NF-kB SEAP reporter activity,RAW-Dual [1]; [3],1.25
same,NF-kB SEAP reporter activity,RAW-Dual [1]; [4],0.912
same,NF-kB SEAP reporter activity,RAW-Dual [1]; [5],1.17
CCOC(=O)Nc1cc(-c2ccc(C)c(NS(C)(=O)=O)c2)nn2c(C)nnc12 (library stock concentration (final ~1000-fold dilution): 10 mM),NF-kB SEAP reporter activity,RAW-Dual [1]; agonist: LPS (TLR4) 0.1 ug/mL,3.81
same,NF-kB SEAP reporter activity,RAW-Dual [1]; [3],1.93
same,NF-kB SEAP reporter activity,RAW-Dual [1]; [4],0.828
same,NF-kB SEAP reporter activity,RAW-Dual [1]; [5],1.44
CCOC(=O)Nc1cc(-c2ccc(C)c(NS(C)(=O)=O)c2)nn2c(C)nnc12,NF-kB SEAP reporter activity,RAW-Dual [2]; agonist: Imiquimod (TLR7) […],1.43
same,NF-kB SEAP reporter activity,RAW-Dual [2]; agonist: MPLA (TLR4) […],2.52

# From the supplement of paper PMC10037445
